# According to ChEMBL document CHEMBL3988442, “University of Dundee, Small-Polar-MMV Screening Library” (2021):
# For some assays here: Measured potencies and affinities stand elsewhere.
# Tests used:
# Parameters in all cases: scale not given: direction of the effect not stated beside the values
# [1] = molecular target: Protein translocase subunit SecA (Escherichia coli (strain K12)) (UniProt P10408); assay: Assay to Identify E. coli SecA ATPase Inhibitors; type: functional; details: 30 µM
# [2] = molecular target: T1, Ubiquitin-activating enzyme e1, putative (Leishmania donovani (strain BPK282A1)) (UniProt E9BSI1); assay: Leishmania donovani Ubiquitin Activating Enzyme (LdE1); type: functional; details: 30 µM
# T1 sequence (whole entry): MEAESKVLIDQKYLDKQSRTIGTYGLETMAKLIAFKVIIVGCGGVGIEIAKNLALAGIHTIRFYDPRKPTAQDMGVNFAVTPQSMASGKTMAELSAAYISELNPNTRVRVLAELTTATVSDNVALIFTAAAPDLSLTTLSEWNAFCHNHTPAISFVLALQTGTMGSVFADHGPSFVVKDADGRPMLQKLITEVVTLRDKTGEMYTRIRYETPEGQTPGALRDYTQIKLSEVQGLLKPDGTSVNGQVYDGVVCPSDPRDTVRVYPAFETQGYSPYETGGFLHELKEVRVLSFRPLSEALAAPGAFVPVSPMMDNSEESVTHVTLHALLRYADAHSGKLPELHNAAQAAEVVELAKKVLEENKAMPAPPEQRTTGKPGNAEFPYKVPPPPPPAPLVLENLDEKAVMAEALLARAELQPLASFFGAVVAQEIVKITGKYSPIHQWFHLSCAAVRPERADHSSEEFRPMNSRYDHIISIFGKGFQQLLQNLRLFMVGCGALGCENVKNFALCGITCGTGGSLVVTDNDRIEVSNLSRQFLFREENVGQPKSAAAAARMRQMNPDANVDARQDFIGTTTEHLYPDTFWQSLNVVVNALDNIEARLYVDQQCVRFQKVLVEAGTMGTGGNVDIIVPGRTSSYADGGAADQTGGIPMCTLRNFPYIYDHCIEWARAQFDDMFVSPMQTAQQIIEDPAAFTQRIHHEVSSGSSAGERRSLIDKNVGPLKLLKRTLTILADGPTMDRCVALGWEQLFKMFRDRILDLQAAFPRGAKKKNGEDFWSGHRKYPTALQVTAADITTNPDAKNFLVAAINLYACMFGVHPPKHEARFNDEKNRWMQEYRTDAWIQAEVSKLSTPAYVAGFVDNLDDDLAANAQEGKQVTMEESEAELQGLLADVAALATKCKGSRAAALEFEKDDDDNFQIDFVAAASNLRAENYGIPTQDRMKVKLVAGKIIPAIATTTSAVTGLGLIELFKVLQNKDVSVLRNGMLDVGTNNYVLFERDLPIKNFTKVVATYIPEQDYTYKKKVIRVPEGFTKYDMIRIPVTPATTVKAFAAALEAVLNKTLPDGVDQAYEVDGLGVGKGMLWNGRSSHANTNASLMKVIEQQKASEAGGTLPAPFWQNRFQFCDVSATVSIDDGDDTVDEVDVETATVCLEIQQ
# [3] = molecular target: AMP-activated protein kinase, AMPK (Homo sapiens) (UniProt P54646+O43741+P54619+Q9UGJ0+Q9Y478+Q13131+Q9UGI9); assay: AMP-dependent Kinase enzyme assay. An in vitro enzyme assay that detects ADP turnover that is directly proportional to AMPK activity. This uses naive AMPK that is activated during the assay with MK-8722; type: functional; details: 30 µM
# [4] = molecular target: Sialic acid-binding Ig-like lectin 9 (Homo sapiens) (UniProt Q9Y336); assay: Hs-Siglec9 ALPHAscreen SOP 20170721; details: 10 µM
# [5] = tested on: Trypanosoma cruzi; assay: Trypanosoma cruzi phosphomannomutase and mannose-1-phosphate guanylyltransferase assay; type: functional; details: 10 µM
# [6] = molecular target: T2, Arginase-2, mitochondrial (Homo sapiens) (UniProt P78540); assay: in vitro enzyme assay to detect the production of urea directly proportional to the activity of Arginase II; type: functional; details: 33.3 µM; also: in the data most compounds retested in dose-response had high values
# T2 sequence (whole entry): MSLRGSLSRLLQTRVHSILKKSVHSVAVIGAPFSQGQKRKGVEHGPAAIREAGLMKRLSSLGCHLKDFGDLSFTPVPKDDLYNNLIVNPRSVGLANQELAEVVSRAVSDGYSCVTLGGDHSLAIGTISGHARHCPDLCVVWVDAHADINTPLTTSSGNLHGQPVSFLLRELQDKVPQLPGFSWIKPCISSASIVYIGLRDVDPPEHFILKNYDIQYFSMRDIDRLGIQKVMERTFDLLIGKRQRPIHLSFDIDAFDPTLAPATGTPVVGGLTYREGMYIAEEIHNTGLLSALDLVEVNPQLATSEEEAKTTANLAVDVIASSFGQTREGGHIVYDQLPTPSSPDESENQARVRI
# [7] = molecular target: T3, Proteasome subunit beta (Trypanosoma cruzi) (UniProt O96673); assay: Trypanosoma cruzi proteasome chymotrypsin-like activity (TcProtChymo) assay.; also: in the data most compounds retested in dose-response had high values; type: functional; details: 9.37 µM
# T3 sequence (whole entry): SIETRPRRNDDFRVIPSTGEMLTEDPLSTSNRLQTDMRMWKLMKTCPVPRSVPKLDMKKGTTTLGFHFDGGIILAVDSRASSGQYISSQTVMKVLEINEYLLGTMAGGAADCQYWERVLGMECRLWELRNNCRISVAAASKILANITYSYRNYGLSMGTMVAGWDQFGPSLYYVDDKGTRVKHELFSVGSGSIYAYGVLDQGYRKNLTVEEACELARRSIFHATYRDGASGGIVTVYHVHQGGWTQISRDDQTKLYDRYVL
# [8] = species on record: Homo sapiens; assay: To identify inhibition of the IFN signalling (Jak-Stat) pathway via expression of an eGFP reporter gene under the control of an IFN-stimulated response element (ISRE) containing MxA promoter.; type: functional; details: 30 µM
# [9] = molecular target: T4, Tyrosyl-tRNA synthetase, putative (Trypanosoma cruzi (strain CL Brener)) (UniProt Q4DSP6); assay: Trypanosoma cruzi tyrosyl tRNA synthetase (TcYRS) _High Tyrosine SOP; type: functional; details: 30 µM; also: in the data most compounds retested in dose-response had high values
# T4 sequence (whole entry): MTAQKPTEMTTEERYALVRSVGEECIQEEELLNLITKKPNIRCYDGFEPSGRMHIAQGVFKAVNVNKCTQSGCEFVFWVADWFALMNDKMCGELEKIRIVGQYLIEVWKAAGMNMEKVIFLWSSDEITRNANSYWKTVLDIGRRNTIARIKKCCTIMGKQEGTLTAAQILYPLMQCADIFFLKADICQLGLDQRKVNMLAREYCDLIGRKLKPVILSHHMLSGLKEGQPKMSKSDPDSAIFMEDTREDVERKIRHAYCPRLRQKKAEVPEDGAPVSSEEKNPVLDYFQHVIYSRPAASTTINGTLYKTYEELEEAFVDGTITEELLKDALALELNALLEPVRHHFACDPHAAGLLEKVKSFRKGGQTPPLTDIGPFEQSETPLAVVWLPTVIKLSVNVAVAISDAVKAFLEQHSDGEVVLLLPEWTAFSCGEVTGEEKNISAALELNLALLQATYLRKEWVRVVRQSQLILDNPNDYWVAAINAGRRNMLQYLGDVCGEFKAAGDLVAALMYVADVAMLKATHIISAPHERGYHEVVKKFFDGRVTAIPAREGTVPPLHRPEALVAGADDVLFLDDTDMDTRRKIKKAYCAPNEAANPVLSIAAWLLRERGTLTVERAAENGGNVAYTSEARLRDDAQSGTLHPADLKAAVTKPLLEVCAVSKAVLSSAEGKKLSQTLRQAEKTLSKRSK
# [10] = molecular target: T4, Tyrosyl-tRNA synthetase, putative (Trypanosoma cruzi (strain CL Brener)); assay: Trypanosoma cruzi tyrosyl tRNA synthetase (TcYRS) SOP; type: functional; details: 30 µM
# [11] = molecular target: Chromo domain-containing protein 1 (Saccharomyces cerevisiae (strain ATCC 204508 / S288c) (Baker's yeast)) (UniProt P32657); assay: ScCHD-1 Enzyme Inhibition Assay; type: functional; details: 30 µM; also: in the data most compounds retested in dose-response had high values
# Sequence of Chromo domain-containing protein 1 (Saccharomyces cerevisiae (strain ATCC 204508 / S288c) (Baker's yeast)) (P32657 whole entry, the tested form may be a part): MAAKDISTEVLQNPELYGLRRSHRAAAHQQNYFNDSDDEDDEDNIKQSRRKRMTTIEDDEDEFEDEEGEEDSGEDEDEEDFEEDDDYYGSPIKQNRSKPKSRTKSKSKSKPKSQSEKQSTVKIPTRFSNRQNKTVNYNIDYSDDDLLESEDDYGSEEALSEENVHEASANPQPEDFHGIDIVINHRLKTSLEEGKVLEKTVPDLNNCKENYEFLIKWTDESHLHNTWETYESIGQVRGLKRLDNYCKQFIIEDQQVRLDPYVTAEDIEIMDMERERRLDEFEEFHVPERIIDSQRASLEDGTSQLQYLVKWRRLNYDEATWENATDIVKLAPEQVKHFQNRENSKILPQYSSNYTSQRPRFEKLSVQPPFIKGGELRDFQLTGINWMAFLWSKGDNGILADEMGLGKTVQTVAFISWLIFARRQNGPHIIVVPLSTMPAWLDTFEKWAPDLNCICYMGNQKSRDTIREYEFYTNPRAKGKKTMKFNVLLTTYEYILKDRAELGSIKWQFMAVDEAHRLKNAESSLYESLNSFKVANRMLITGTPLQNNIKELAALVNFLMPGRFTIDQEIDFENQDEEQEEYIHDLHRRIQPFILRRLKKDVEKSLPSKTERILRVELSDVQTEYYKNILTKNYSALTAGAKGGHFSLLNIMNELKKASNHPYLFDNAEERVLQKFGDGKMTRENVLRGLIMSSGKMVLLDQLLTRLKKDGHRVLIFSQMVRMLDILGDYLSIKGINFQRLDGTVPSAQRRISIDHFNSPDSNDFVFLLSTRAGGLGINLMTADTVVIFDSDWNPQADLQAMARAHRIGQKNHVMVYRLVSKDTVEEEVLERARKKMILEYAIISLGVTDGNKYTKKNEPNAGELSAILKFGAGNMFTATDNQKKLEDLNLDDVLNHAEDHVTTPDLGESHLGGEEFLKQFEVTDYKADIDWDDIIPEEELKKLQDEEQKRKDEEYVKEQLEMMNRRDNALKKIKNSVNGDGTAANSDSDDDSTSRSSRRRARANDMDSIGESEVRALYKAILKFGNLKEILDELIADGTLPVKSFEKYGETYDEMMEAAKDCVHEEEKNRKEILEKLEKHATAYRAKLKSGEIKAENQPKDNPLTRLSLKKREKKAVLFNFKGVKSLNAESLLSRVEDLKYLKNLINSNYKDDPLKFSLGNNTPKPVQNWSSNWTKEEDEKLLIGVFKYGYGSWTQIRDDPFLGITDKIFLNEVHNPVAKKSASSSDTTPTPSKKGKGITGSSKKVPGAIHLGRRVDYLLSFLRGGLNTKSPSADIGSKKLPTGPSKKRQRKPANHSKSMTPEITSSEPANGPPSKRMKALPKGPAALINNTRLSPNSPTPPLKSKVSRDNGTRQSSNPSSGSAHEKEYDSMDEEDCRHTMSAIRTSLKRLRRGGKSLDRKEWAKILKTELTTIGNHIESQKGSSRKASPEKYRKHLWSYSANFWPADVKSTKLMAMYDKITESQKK
# Sequence of Protein translocase subunit SecA (Escherichia coli (strain K12)) (P10408 whole entry): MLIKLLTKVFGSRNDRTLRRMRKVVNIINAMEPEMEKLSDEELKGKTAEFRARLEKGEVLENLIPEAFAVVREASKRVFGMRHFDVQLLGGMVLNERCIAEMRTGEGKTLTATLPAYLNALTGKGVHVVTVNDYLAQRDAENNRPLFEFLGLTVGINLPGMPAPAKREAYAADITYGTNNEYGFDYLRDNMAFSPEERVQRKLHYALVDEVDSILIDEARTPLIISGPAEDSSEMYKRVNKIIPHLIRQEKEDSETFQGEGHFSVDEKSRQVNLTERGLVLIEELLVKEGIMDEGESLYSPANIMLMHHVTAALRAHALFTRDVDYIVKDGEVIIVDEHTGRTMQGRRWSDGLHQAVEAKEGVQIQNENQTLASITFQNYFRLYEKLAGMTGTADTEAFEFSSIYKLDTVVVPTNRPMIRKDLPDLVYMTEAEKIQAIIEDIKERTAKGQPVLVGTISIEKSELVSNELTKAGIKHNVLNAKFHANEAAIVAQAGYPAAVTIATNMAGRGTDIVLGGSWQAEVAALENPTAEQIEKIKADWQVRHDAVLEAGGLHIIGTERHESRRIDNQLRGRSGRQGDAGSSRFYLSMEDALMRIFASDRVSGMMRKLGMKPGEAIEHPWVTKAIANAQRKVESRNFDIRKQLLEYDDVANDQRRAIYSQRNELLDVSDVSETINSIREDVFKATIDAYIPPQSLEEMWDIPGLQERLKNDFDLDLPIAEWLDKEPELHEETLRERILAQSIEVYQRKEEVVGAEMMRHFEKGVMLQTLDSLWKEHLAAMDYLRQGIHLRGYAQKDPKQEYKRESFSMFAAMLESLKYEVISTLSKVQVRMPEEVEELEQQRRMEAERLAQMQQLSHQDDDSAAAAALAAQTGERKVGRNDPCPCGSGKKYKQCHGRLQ
# Sequence of Sialic acid-binding Ig-like lectin 9 (Homo sapiens) (Q9Y336 whole entry): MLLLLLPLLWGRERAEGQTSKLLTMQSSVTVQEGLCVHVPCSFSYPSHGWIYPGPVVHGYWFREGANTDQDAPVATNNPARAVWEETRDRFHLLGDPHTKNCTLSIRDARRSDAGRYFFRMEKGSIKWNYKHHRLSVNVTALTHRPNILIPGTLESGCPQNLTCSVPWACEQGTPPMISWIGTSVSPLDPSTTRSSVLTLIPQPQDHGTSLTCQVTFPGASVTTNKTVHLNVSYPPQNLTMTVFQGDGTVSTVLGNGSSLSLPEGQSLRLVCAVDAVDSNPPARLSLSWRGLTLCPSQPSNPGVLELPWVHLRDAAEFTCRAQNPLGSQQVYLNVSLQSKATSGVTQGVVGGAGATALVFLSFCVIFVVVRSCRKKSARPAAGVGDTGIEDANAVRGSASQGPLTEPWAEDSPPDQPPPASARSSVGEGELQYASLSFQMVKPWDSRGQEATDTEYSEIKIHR
Compound,Percent Effect [1] [%],Percent Effect [2] [%],Percent Effect [3] [%],Percent Effect [4] [%],Percent Effect [5] [%],Percent Effect [6] [%],Percent Effect [7] [%],Percent Effect [8] [%],Percent Effect [9] [%],Percent Effect [10] [%],Percent Effect [11] [%]
CC(C)c1cnc(CNc2c(F)cccc2-n2cccn2)o1,1.05,-1.39,-3.66,6.14,1.26,12.4,11.2,-14.6,-1.05,0,0.741
CC(C)c1nccn1C1CCCN(C(=O)c2ccc3[nH]nnc3c2)C1 (stereo unspecified),-8.55,7.79,-5.52,-4.53,9.89,-1.05,19,-2.41,4.76,11.8,-22.9
Cc1nc2ccccc2c(=O)n1CCC(=O)N1CCSCC1,-6.49,13.2,14.1,6.54,3.19,0,6.85,4.99,6.37,17.1,-13.3
Cc1cccc(-c2nc(C)nn2CC(=O)N(C)C2CC2)c1,-4.92,15.6,4.09,7.36,3.18,-3.2,3.55,5.06,6.8,21.9,-3.56
Cc1ccc(CNC2CCN(CCc3ccncc3)CC2)s1,-6.73,-5.41,-1.83,2.51,-1.76,5.42,7.86,1.37,7.92,8.54,-4.89
O=C(Cn1cnc(-c2ccccc2)cc1=O)Nc1ccncc1,-2.42,20.8,-3.34,-1.53,2.07,1.94,16.9,26.1,6.35,16.7,-9.23
Cc1cccc2c1cnn2CCC(=O)NCC(=O)N(C)C,-1.87,1.33,12.2,7.1,-6.68,-10,14.2,3.37,4.23,7.69,-10.3
Cn1c(Cn2ccnc2)nnc1C1CCCN(C2CCCCC2)C1 (stereo unspecified),-3.14,8.11,5.59,1.26,1.93,2.38,3.1,-7.16,5.82,19.5,-3.83
NS(=O)(=O)N1CCc2ccc(NC(=O)Cc3ccc(F)cc3)cc21,-2.62,2.74,-2.62,3.78,4.31,-39.1,6.92,20.9,-3.23,2.5,-1.74
O=C(Cc1ccc2c(c1)CCO2)N1CCCCC1Cn1cccn1 (stereo unspecified),-5.85,10.5,0.878,4.66,2.24,-5.92,7.19,7.18,5.32,7.79,-7.71
CCc1nc2n(n1)CC(NCC(=O)Nc1cc(C)on1)CC2 (stereo unspecified),-7.96,5.06,-1.49,2.07,-7.27,0.38,17.1,22.4,-3.45,-8.86,-4.18
CCS(=O)(=O)c1ccc(N2CCC(NC(=O)c3cnn(C)c3)CC2)cc1,-5.94,2.67,-5.84,34.3,10.2,-2.08,16.2,21.8,1.64,13.6,-5.47
CC(=O)N1CCC(Oc2ccc(Cl)cn2)CC1,-1.02,5.48,-4.62,4.94,4.5,8.64,3.19,18.8,3.23,7.5,-4.92
C1CC(c2noc(C3CC3)n2)CN(Cc2noc(C3CC3)n2)C1 (stereo unspecified),-3.36,0,-13.1,11.5,-3.11,-1.6,1.62,-3.78,0.493,1.24,1.88
CC(C)N1CCC(N2CCN(C3CCC3)CC2CCO)CC1 (stereo unspecified),-2.22,1.39,-21.6,12,5.73,20.8,-1.75,-10.3,2.1,5.13,0.447
COC(=O)CCN1CCCC1c1ccccc1Cl (stereo unspecified),-3.1,-2.67,-1.16,1.78,2.04,-1.56,5.41,1.88,3.83,6.17,-0.731
